# This is a sample that favours compounds with a hit; in the whole collection about 2.2% have one here.
# Nrf2 activator: qHTS of Nrf2 Activators | AID 624171, 2012 | Potency, µM (highest dose often 46.1 µM), inactives show top-dose activation, hits mostly activators | hit rate 0.31% among 410,000 | AREc32 ARE-luciferase reporter (MCF7-derived line), luminescence, 24 h; note: potency is the fitted concentration of half-maximal effect; % of control where 0% means no effect; nearly all actives have a fitted effect of over 65% in size
#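 ARE-driven firefly luciferase activity in AREc32 cells measured after a 24 hr compound exposure at 37 deg C, using Steady-Glo reagent and a 30 min room-temperature hold.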
# B2AR arrestin: qHTS assay of beta-arrestin-biased ligands of beta2-adrenergic receptor. Beta-2 adrenergic receptor (Homo sapiens), P07550. hit rate 0.02% among 330,000. AID 492947, 2010. Potency, µM (titrated, usually from 46.1 µM), for inactives: at the highest dose activation, most hits filed as activators. beta-arrestin recruitment to beta2AR, cell-based reporter;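 note: potency is the fitted concentration of half-maximal effect; 0% = DMSO controls and full agonism = EC100 isoproterenol or metaproterenol; nearly all actives have a fitted effect of over 65% in size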
# Target sequence (P07550 whole entry, looked up): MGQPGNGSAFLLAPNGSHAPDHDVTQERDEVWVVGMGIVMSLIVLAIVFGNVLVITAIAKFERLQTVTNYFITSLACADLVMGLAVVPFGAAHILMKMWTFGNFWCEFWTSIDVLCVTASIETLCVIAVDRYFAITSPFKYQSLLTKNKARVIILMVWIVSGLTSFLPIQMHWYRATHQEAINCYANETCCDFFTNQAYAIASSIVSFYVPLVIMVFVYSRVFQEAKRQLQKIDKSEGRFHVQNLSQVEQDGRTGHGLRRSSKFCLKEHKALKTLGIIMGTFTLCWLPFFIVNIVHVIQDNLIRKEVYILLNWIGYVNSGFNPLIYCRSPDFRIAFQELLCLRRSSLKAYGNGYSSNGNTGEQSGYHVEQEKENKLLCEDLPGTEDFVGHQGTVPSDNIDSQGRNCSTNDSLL
# miR-21 act: qHTS Assay for Modulators of miRNAs and/orActivators of miR-21; HeLa miR-21 FLuc reporter, luciferase, 48 h; Potency, µM (doses to about 38.3 µM), inactives show top-dose activity change, positive = activation, actives largely listed as activators; 340,000 tested, under 10 active;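 note: % of control where 0% means no effect; miR-21 action dims this reporter so a rising signal means less miR-21 action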
#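 Using DMEM plus 10% FBS, HeLa miR-21-FLuc cells are incubated with test compounds (final up to about 40uM) for 48 hours; firefly luciferase signal is then imaged following reagent-mediated lysis.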
# A549 tox: Nrf2 qHTS screen for inhibitors: counterscreen for cytotoxicity; A549 ARE-Fluc cells, CellTiter-Fluor viability, 18-24 h; Potency, µM (highest dose often 46 µM), without a hit: top-dose activity change, negative = cytotoxicity, usual class: inhibitors; hit rate 0.16% among 390,000; AID 504648, 2011; note: potency is the fitted concentration of half-maximal effect; % is set by controls: 0 for no effect and ±100 for the full control effect
#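 A549 ARE_Fluc cells in 5% FBS OPTI-MEM were exposed to compounds in concentration-response for 18-24 h at 37 deg C. Viability was read by CellTiter-Fluor fluorescence (Ex 405/Em 525) after 30 min, before the luciferase read.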
# Nrf2 block: Nrf2 qHTS screen for inhibitors; A549 ARE-Fluc reporter, luciferase luminescence, 18-24 h; Potency, µM (series often up to 46 µM), without a hit: top-dose activity change, negative = inhibition, actives largely listed as inhibitors; hit rate 2.1% among 360,000; AID 504444, 2011; note: potency is the fitted concentration of half-maximal effect; % is set by controls: 0 for no effect and ±100 for the full control effect; nearly all actives have a fitted effect of over 60% in size
#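 Reporter: ARE-Fluc in A549. Exposure: 18-24 h, 37 °C, 5% CO2, 5% FBS OPTI-MEM. Readouts: fluorescent cytotoxicity (CellTiter-Fluor), then luminescent Nrf2 signal after BugLite.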
# The depositor's hits bear a star; ? = inconclusive; nt = no result shown; [ ] = remark or other dose. Calls come from the whole dose curve; as a rule, active = well fitted curve in the direction sought with a large enough effect; inconclusive = small, poorly fitted or top-dose-only effect, or another doubt; inactive = no such curve, though single readings can be large; an effect the other way counts as inactive or inconclusive.
SMILES,Nrf2 activator,B2AR arrestin,miR-21 act,A549 tox,Nrf2 block
COCc1cc(=O)n2[nH]c(C)c(-c3ccc(Cl)cc3)c2n1,0%,nt,nt,nt,nt
Cc1ccc(-c2nnc(SCC(=O)N/N=C/c3ccc(C)s3)n2-c2ccc(C)cc2)cc1,0%[9.22 µM],0%,-11%,?,21µM*
CCOC(=O)Nc1cccc(OCC(=O)Nc2ccccc2OC)c1,-1%,-1%,-5%,-6%,?
COc1ccccc1Nc1c2ccccc2nc2ccccc12,4%,0%,?,?,15µM*
c1ccc(CCNc2nc(-c3ccccn3)nc3ccccc23)cc1,0%,0%,?,?,10µM*
O=c1oc2ccc(Br)cc2cc1-c1nc2c(s1)CCc1ccccc1-2,nt,nt,nt,0%,8%
O=C1CN(C(=O)CSc2nc(-c3ccc(Cl)cc3)cs2)c2ccccc2N1,4%,0%,15%,1%,23µM*
O=C(Nc1cccc(C(=O)N2CCN(c3ccc(F)cc3)CC2)c1)c1nsc2ccccc12,-2%,nt,-8%,-7%,nt
O=C(NCc1ccccc1)C1=C[C@H](c2csc3ccccc23)C[C@H](OCc2ccc(CO)cc2)O1,3%,-1%,8%,-16%,?
Cc1cccc(OCCCC(=O)Nc2ccc(Cl)c(S(=O)(=O)N3CCOCC3)c2)c1,0%,0%,nt,-10%,?
CCOC(=O)Nc1cccc(OCC(=O)Nc2ccc(OC)cc2OC)c1,2%,0%,8%,?,15µM*
O=C(NCc1ccccc1Cl)C1CCCN(C(=O)c2cnn(-c3ccc(F)cc3)c2-n2cccc2)C1 (stereo unspecified),0%,nt,22%,-1%,-5%
CC(=O)c1ccc(NC(=O)N2CCN(c3cccc(Cl)c3)CC2)cc1,-1%,0%,-6%,-7%,9.2µM*
CC(C)(C)OC(=O)Cc1nnc(-c2nc3ccccc3[nH]2)o1,nt,nt,nt,-6%,?
CCOc1ccc(NC(=O)Cn2c(=O)n(Cc3ccc(C(=O)NCc4ccc(C)cc4)cc3)c(=O)c3ccccc32)cc1,0%,nt,0%,-14%,18µM*
CCN(CC)S(=O)(=O)c1nnc(NC(=O)COc2ccc(Cl)cc2)s1,0%,nt,-72%,0%,4.1µM*
Cc1nc2ccccc2n1CCc1nc2c3ccccc3nc(SCc3ccccc3F)n2n1,0%,nt,-5%,1%,nt
Cc1ccc(-c2cc3nccc(-c4cc([N+](=O)[O-])ccc4O)n3n2)cc1,5%,nt,?,-25%,?
CCC(=O)N1CCc2cc(Br)cc(S(=O)(=O)N3CCC(C(=O)Nc4ccccc4F)CC3)c21,0%,nt,26%,1%,13µM*
Cc1ccc(C(=O)Nc2sc3c(c2C(=O)O)CCCC3)o1,0%,0%,17%,?,?
CC[n+]1c(/C=C/C=C/N(C(C)=O)c2ccccc2)sc2cc(OC)ccc21,10%,3%,21%,15µM*,-11%
Nc1cc(S(=O)(=O)N2CCN(S(=O)(=O)c3ccc4c(c3)OCCO4)CC2)ccn1,nt,nt,nt,0%,2%
Cc1ccc(CC2S/C(=N/N=C/c3ccco3)NC2=O)cc1 (stereo unspecified),4.5µM*,0%,2%,12%,1%
CC12CCC(=O)C=C1CCC1C2C(O)CC2(C)C1CCC21OCC1=O (stereo unspecified),0%,nt,nt,-8%,?
Cn1nccc1NC(=O)Nc1cccc(Cl)c1Cl,4%,0%,6%,-1%,16µM*
SMILES,Nrf2 activator,B2AR arrestin,miR-21 act,A549 tox,Nrf2 block
Cc1c(Cl)cccc1NC(=O)c1cc(-c2ccco2)on1,13µM*,-1%,-39%,-1%,?
CN(C)c1ccc(/C=C/c2cccc[n+]2[O-])cc1,0%,0%,-53%,-6%,10%
Fc1ccc(-c2noc3ncnc(NC4CCCCC4)c23)cc1,0%,nt,1%,3%,-25%
CCC1CCCCN1Cc1nc2c(c(=O)n(C)c(=O)n2C)n1Cc1c(F)cccc1Cl (stereo unspecified),nt,nt,nt,0%,9%
Cc1ccc2oc(C(=O)N(Cc3ccccc3F)C3CCS(=O)(=O)C3)c(C)c2c1 (stereo unspecified),3%,nt,3%,0%,?
Cc1cccc(NC(=O)CSc2nc3ccccc3c3nc(CCc4c(C)n[nH]c4C)nn23)c1,-1%,0%,26%,?,10µM*
CC(=O)Oc1ccc2nonc2c1OC(C)=O,nt,nt,nt,-18%,-9%
O=C(Cc1ccccc1)N/N=C/c1ccc([N+](=O)[O-])s1,0%,4%,20%,?,21µM*
Cc1cccc(N2CCN(c3ncnc4onc(C)c34)CC2C)c1 (stereo unspecified),0%,nt,?,?,23µM*
O=S(=O)(Nc1nc2ccccc2nc1Nc1cccc(S(=O)(=O)N2CCCCC2)c1)c1ccccc1,0%,0%,17%,?,12µM*
Cn1c(SCc2ccc(F)cc2)nc2ccc(C(=O)NCc3ccc(F)cc3)cc21,0%,nt,8%,?,23µM*
CCCSc1nnc2c(n1)OC(c1sccc1C)Nc1ccccc1-2 (stereo unspecified),12%,nt,-2%,14%,?
C/C(=N\NC(=O)c1nnn(-c2nonc2N)c1CN1CCc2ccccc21)c1ccccc1O,-1%,0%,-1%,-14%,12µM*
CC(C)n1cc(CN2CCCC(C(=O)Nc3cccc(-c4cc5ccccc5[nH]4)c3)C2)cn1 (stereo unspecified),-3%,0%,?,-5%,-21%
Cc1ccc(C(=O)c2oc3ccccc3c2NC(=O)c2cc(-c3cc(C)ccc3O)n[nH]2)cc1,3%,-1%,-3%,-26%,26µM*
COc1cccc(N2CCN(c3ncnc4c3nc3n4CCCCC3)CC2)c1,-2%,nt,?,-28%,?
C=C1CCN(C(CC(C)C)C(=O)NCc2ccc(Cl)cc2)S(=O)(=O)c2ccccc21 (stereo unspecified),nt,nt,nt,0%,2%
CCCCn1c(=NC(=O)c2c(-c3c(F)cccc3Cl)noc2C)c(C(=O)OCC)cc2c(=O)n3ccccc3nc21,0%,nt,1%,1%,-4%[9.27 µM]
CCOC(=O)c1ccc(N2C(=O)c3n[nH]c(-c4cccs4)c3C2c2ccc(CC)cc2)cc1 (stereo unspecified),-4%,nt,?,?,16µM*
COc1ccc(Nc2nc3ccccc3nc2NS(=O)(=O)c2cccs2)cc1,0%,0%,-9%,-19%,16µM*
O=C1N/C(=N\N=C\c2ccccn2)SC1Cc1cccc(SC(F)F)c1 (stereo unspecified),-1%,0%,0%,-19%,16µM*
COc1ccc(NC(=O)c2cc3c(-c4ccc(OC)c(OC)c4)nn(C)c3s2)cc1OC,21%,14%,9%,-29%,12µM*
CCCN1CNc2c(c(=O)[nH]c(=S)n2CCc2c(Cl)cccc2Cl)C1,nt,nt,nt,0%,3%
